Measured values as given in the supplement of paper PMC6411743.
± gives the standard deviation of the averaged measurements. The full data set covers some 6,500 targets. This sample favours those with the largest changes.

Compound: Nc1ncnc2c1ncn2[C@@H]1O[C@H](COP(=O)(O)OP(=O)(O)OP(=O)(O)O)[C@@H](O)[C@H]1O [adenosine triphosphate]
Assay: NP40-soluble protein abundance relative to vehicle (solubility fold change) (ratio); higher = more soluble protein in presence of ATP
Summary of the method: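 Jurkat crude lysate (Dounce-homogenised) was treated with eight concentrations from 0.1 to 10 mM for 10 min at room temperature, then 3 min at 37 °C. It was solubilised with 0.8% NP40 and benzonase (60 min, 4 °C) and ultracentrifuged, and the supernatant was TMT-labelled for LC-MS/MS. Intensities were vsn-normalised, and the value is the fold change against the NP40-processed vehicle per replicate, from three independent experiments.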

Chain of UniProt Q9H9H4 (Q9H9H4 whole entry): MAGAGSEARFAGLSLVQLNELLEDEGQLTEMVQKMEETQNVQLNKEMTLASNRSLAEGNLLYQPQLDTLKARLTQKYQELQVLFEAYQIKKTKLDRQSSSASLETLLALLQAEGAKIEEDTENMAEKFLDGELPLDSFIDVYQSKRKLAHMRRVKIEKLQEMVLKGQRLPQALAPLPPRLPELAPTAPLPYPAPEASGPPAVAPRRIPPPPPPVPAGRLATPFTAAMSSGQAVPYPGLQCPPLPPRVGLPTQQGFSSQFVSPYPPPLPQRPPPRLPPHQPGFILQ
Chain of UniProt Q9NZJ4 (Q9NZJ4 whole entry): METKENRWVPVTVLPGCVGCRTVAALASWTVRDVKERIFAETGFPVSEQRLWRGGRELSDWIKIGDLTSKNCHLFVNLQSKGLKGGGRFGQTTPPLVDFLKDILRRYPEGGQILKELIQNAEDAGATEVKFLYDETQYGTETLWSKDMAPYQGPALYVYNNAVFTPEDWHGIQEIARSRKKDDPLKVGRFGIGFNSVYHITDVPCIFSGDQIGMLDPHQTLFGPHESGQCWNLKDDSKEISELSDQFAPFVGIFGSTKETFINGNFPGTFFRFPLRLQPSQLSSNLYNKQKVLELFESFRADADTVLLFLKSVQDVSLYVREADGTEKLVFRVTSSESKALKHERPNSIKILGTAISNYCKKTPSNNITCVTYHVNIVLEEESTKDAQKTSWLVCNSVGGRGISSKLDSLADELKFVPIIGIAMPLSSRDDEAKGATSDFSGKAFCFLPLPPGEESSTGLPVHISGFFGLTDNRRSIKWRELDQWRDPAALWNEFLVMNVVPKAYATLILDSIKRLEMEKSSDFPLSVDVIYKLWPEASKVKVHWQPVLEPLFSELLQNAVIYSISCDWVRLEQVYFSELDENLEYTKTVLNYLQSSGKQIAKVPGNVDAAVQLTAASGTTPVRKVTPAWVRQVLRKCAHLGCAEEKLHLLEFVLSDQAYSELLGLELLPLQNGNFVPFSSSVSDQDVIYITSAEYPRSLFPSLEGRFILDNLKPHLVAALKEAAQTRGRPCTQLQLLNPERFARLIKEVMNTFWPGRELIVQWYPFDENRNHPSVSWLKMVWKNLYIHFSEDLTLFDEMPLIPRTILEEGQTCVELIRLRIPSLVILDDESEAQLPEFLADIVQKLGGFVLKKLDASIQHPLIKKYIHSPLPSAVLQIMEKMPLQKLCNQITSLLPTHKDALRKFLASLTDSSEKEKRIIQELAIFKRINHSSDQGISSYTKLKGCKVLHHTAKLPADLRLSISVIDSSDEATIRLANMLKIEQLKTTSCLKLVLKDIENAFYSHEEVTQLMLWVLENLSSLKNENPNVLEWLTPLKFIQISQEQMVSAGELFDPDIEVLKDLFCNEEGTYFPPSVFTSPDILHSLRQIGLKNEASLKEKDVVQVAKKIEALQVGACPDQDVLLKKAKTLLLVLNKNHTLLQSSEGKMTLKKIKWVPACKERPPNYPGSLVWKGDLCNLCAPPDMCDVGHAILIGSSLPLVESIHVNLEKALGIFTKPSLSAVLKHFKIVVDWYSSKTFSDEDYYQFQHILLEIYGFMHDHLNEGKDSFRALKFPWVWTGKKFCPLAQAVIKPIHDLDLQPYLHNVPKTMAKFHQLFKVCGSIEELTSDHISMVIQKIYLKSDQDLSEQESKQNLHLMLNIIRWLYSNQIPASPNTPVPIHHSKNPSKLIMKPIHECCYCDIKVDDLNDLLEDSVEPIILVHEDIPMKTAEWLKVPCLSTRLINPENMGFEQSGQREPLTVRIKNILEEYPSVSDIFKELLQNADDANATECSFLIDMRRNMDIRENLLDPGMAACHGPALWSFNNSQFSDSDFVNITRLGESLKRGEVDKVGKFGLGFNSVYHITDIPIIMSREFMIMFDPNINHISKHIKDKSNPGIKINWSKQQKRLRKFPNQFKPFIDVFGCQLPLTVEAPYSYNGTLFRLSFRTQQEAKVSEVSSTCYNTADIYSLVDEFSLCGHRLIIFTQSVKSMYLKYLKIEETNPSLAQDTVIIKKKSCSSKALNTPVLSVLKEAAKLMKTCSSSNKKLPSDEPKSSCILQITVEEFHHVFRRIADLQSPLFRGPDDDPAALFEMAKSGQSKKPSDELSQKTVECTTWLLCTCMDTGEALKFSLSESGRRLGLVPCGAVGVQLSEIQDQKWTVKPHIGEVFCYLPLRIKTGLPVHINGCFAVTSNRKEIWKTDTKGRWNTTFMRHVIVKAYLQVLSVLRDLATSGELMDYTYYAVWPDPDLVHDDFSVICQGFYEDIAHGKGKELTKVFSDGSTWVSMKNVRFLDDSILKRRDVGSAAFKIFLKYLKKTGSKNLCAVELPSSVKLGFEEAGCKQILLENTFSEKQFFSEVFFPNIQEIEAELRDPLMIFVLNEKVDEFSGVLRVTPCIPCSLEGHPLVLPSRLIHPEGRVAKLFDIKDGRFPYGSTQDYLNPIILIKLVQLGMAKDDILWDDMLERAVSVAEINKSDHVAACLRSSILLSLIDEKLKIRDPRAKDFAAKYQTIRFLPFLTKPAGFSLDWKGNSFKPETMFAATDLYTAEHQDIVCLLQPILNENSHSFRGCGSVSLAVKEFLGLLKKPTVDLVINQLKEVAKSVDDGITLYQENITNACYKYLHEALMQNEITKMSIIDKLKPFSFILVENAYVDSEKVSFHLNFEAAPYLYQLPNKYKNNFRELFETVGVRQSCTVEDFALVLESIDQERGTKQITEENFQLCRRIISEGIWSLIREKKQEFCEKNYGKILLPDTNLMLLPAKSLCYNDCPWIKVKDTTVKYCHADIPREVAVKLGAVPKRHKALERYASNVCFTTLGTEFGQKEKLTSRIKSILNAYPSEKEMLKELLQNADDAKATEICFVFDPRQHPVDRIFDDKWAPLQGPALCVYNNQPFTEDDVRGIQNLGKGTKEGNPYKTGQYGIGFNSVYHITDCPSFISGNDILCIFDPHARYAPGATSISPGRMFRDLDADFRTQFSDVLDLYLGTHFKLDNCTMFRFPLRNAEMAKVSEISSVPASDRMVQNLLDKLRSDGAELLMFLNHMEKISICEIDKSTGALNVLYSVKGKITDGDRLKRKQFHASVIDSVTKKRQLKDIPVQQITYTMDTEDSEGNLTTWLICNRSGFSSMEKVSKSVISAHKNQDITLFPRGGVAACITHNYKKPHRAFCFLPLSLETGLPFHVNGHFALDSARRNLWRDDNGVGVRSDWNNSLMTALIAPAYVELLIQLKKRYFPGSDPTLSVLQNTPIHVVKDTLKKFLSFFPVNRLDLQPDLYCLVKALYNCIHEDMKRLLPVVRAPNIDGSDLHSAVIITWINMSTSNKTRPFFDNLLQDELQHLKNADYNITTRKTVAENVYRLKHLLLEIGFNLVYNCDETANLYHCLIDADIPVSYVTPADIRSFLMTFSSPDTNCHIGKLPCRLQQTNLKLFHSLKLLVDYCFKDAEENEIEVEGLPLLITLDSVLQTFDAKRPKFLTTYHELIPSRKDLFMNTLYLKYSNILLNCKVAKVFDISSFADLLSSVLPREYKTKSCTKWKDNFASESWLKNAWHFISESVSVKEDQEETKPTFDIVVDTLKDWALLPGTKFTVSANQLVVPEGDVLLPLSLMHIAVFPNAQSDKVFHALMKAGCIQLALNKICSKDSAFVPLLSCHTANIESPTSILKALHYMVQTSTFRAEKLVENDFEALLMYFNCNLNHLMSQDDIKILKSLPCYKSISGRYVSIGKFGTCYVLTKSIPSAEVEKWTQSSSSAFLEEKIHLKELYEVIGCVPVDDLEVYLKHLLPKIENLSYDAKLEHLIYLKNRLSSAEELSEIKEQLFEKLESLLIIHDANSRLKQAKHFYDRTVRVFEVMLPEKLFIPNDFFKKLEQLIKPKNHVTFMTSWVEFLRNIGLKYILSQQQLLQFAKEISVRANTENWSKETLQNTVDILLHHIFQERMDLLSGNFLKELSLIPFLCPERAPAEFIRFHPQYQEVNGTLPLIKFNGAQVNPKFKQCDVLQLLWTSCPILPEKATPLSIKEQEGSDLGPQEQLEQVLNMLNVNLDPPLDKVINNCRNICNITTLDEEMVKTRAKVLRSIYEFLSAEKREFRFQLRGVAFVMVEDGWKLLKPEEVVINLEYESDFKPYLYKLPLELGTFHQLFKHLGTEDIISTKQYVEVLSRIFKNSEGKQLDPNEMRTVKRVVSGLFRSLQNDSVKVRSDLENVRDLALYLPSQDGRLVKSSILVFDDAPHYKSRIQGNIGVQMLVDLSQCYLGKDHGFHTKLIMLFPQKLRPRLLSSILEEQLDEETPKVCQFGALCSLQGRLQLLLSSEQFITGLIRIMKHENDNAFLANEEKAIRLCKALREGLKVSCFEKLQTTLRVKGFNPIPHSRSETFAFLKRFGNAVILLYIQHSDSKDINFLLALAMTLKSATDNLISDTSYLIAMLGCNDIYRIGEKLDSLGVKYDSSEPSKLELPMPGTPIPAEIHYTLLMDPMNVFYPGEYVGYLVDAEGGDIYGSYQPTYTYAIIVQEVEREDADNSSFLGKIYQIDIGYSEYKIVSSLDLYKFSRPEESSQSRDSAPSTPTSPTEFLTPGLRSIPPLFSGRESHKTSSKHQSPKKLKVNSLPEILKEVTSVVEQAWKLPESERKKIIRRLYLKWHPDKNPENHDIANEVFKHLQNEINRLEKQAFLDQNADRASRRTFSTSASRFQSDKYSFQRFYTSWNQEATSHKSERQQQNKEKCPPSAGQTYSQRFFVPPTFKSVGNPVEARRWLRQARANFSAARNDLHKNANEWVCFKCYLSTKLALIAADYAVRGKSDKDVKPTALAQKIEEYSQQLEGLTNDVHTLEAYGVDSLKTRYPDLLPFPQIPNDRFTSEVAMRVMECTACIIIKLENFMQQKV
Chain of UniProt Q9NY12 (Q9NY12 whole entry): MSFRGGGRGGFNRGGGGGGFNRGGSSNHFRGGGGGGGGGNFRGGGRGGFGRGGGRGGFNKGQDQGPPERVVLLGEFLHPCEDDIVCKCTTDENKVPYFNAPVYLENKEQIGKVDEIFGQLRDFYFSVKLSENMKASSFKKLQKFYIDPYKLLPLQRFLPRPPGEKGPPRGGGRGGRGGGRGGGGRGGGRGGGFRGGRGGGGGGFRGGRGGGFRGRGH

Target	NP40-soluble protein abundance (concentration: 1mM)	NP40-soluble protein abundance (concentration: 2mM)	NP40-soluble protein abundance (concentration: 4mM)	NP40-soluble protein abundance (concentration: 6mM)	NP40-soluble protein abundance (concentration: 8mM)	NP40-soluble protein abundance (concentration: 10mM)
TBRG4 (UniProt Q969Z0)	0.981 ± 0.047	0.957 ± 0.015	0.928 ± 0.026	0.962 ± 0.069	0.955 ± 0.022	0.948 ± 0.015
ZNF512B (UniProt Q96KM6)	1.01 ± 0.04	1.05 ± 0.02	1.07 ± 0.024	1.12 ± 0.044	1.08 ± 0.03	1.08 ± 0.043
QTRT1 (UniProt Q9BXR0)	1.01 ± 0.12	0.995 ± 0.091	1.02 ± 0.049	0.925 ± 0.14	0.994 ± 0.049	0.985 ± 0.051
UniProt Q9NQW7-3	1.01 ± 0.044	0.994 ± 0.029	0.968 ± 0.044	0.976 ± 0.052	0.991 ± 0.043	0.966 ± 0.036
UniProt Q9NY12|Q9NY12-2	1.11 ± 0.061	1.18 ± 0.084	1.29 ± 0.067	1.41 ± 0.16	1.72 ± 0.15	1.93 ± 0.32
DPCD (UniProt Q9BVM2)	0.965 ± 0.024	1.02 ± 0.045	0.969 ± 0.01	0.933 ± 0.048	0.929 ± 0.069	1.01 ± 0.087
SACS (UniProt Q9NZJ4)	1.09 ± 0.08	1.04 ± 0.072	1.08 ± 0.056	0.991 ± 0.075	1.102 ± 0.01	1.05 ± 0.042
UniProt Q9BTE6|Q9BTE6-3	0.947 ± 0.046	0.965 ± 0.018	0.932 ± 0.015	0.964 ± 0.067	0.928 ± 0.036	0.958 ± 0.025
ITPKC (UniProt Q96DU7)	0.986 ± 0.048	0.971 ± 0.041	1.0284 ± 0.00016	0.857 ± 0.11	0.886 ± 0.026	0.883 ± 0.019
UniProt Q9UBK8|Q9UBK8-2	0.946 ± 0.042	1.01 ± 0.066	0.941 ± 0.058	0.97 ± 0.068	0.973 ± 0.028	0.978 ± 0.08
UniProt Q9HC36	1.11 ± 0.06	1.29 ± 0.068	1.57 ± 0.13	1.8 ± 0.21	2.03 ± 0.2	2.37 ± 0.32
TM9SF3 (UniProt Q9HD45)	1.04 ± 0.12	1.03 ± 0.1	1.01 ± 0.079	0.946 ± 0.12	1.05 ± 0.099	1.01 ± 0.097
VPS37B (UniProt Q9H9H4)	0.992 ± 0.11	0.958 ± 0.12	0.967 ± 0.057	0.983 ± 0.12	0.946 ± 0.073	0.887 ± 0.13
UniProt Q96P11-2	1.05 ± 0.039	1.05 ± 0.03	1.11 ± 0.058	1.09 ± 0.068	1.13 ± 0.083	1.18 ± 0.072
IRAK4 (UniProt Q9NWZ3)	1.02 ± 0.042	1.03 ± 0.045	1.01 ± 0.051	0.985 ± 0.057	0.996 ± 0.043	0.988 ± 0.047
BIRC6 (UniProt Q9NR09)	1.05 ± 0.029	1.01 ± 0.058	0.992 ± 0.031	0.99 ± 0.12	0.999 ± 0.083	0.994 ± 0.088
COG8 (UniProt Q96MW5)	0.938 ± 0.057	0.917 ± 0.029	0.937 ± 0.048	0.898 ± 0.068	0.902 ± 0.06	0.975 ± 0.054
UniProt Q9BZ23|Q9BZ23-3|Q9BZ23-4	0.958 ± 0.079	0.995 ± 0.08	0.937 ± 0.054	0.914 ± 0.05	0.882 ± 0.11	0.91 ± 0.05
